Reference: PubChem BioAssay AID1159580 (chemical genetic matrix, 2015)
Several values for one entry are separate records, joined by “and”; a condition that tells them apart may be missing. Identical values can stand only once. The whole screen tested about 5,500 compounds, of which about 2,000 (36%) were called active. Not shown: some 18% with an inconclusive outcome. Rule as the data show it: active = normalized growth mostly below about 0.91 (no sharp cut-off); inconclusive = no clear call, values can overlap the other calls; inactive = mostly above about 0.92. This is one part of the list.

Test: chemical genetic growth profiling, strain panel (AID 1159580);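 also: tested at 20 µM; growth read once vehicle control cultures reached saturation at 30 °C; 1 = growth at the plate median or of vehicle wells; lower values mean less growth of the strain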
Settings: S. cerevisiae deletion strains, growth OD

Measured: normalized growth

CCCN(CCC)S(=O)(=O)c1ccc(C(=O)O)cc1
inactive: locus YAL013W, strain DEP1, hits give low values 0.992 | locus YAL021C, strain ccr4, hits give low values 0.998 | locus YAL026C, strain drs2, hits give low values 0.999 | locus YAL030W, strain snc1, hits give low values 0.992 | locus YBL061C, strain skt5, hits give low values 0.991 | locus YBR009C, strain hhf1, hits give low values 0.997 | locus YBR021W, strain FUR4, hits give low values 0.945 | locus YBR023C, strain chs3, hits give low values 0.994 | locus YBR171W, strain sec66, hits give low values 0.968 | locus YBR229C, strain ROT2, hits give low values 1 | locus YBR231C, strain swc5, hits give low values 0.955 | locus YBR279W, strain paf1, hits give low values 0.996 | locus YCL011C, strain gbp2, hits give low values 1 | locus YCL016C, strain dcc1, hits give low values 1 | locus YCL029C, strain bik1, hits give low values 1.02 | locus YCL069W, strain vba3, hits give low values 0.981 | locus YCR088W, strain abp1, hits give low values 0.993 | locus YDL005C, strain med2, hits give low values 0.987 | locus YDL035C, strain GPR1, hits give low values 0.998 | locus YDL040C, strain nat1, hits give low values 0.99 | locus YDL074C, strain BRE1, hits give low values 0.998 | locus YDL101C, strain DUN1, hits give low values 1.01 | locus YDL134C, strain PPH21, hits give low values 1 | locus YDL185W, strain tfp1, hits give low values 1.01 | locus YDL192W, strain arf1, hits give low values 1.01 | locus YDR001C, strain nth1, hits give low values 0.987 | locus YDR069C, strain doa4, hits give low values 0.987 | locus YDR101C, strain arx1, hits give low values 1 | locus YDR137W, strain rgp1, hits give low values 1.01 | locus YDR150W, strain NUM1, hits give low values 0.998 | locus YDR159W, strain sac3, hits give low values 1 | locus YDR162C, strain NBP2, hits give low values 0.999 | locus YDR195W, strain ref2 0.933 | locus YDR297W, strain sur2, hits give low values 0.998 | locus YDR318W, strain mcm21, hits give low values 1.02 | locus YDR334W, strain swr1, hits give low values 0.997 | locus YDR335W, strain msn5, hits give low values 0.992 | locus YDR388W, hits give low values 1.01 | locus YDR392W, strain spt3, hits give low values 1.01 | locus YDR502C, strain sam2, hits give low values 1.02 | locus YEL003W, strain gim4, hits give low values 0.99 | locus YEL037C, strain rad23, hits give low values 0.993 | locus YEL061C, strain CIN8 (second series), hits give low values 0.982 | locus YEL061C, strain CIN8, hits give low values 1 | locus YER015W, strain faa2, hits give low values 0.999 | locus YER016W, strain bim1, hits give low values 0.994 | locus YER110C, hits give low values 1.01 | locus YER111C, strain swi4, hits give low values 0.979 | locus YER155C, strain BEM2 (second series), hits give low values 0.978 | locus YER155C, strain BEM2, hits give low values 1.01 | locus YER167W, strain BCK2, hits give low values 1 | locus YFR010W, strain ubp6, hits give low values 0.983 | locus YGL078C, strain dbp3, hits give low values 1.01 | locus YGL086W, strain mad1, hits give low values 1 | locus YGL167C, strain pmr1, hits give low values 0.991 | locus YGL173C, strain kem1, hits give low values 0.976 | locus YGL227W, strain vid30, hits give low values 0.988 | locus YGL240W, strain doc1, hits give low values 0.976 | locus YGL248W, strain PDE1, hits give low values 1 | locus YGL253W, strain hxk2, hits give low values 1 | locus YGR078C, strain PAC10, hits give low values 0.967 | locus YGR135W, strain pre9, hits give low values 1.03 | locus YGR229C, strain SMI1, hits give low values 0.982 | locus YGR252W, strain gcn5, hits give low values 1 | locus YHR013C, strain ard1, hits give low values 0.986 | locus YHR027C, strain rpn1, hits give low values 0.999 | locus YHR030C, strain SLT2, hits give low values 1 and 1.02 | locus YHR079C, strain IRE1 (second series), hits give low values 1.01 | locus YHR079C, strain IRE1, hits give low values 1.01 | locus YHR094C, strain hxt1, hits give low values 1.01 | locus YHR129C, strain ARP1, hits give low values 1.01 | locus YHR142W, strain chs7, hits give low values 1 | locus YHR200W, strain rpn10, hits give low values 1.01 | locus YIL066C, strain RNR3, hits give low values 0.996 | locus YIL073C, strain SPO22, hits give low values 1.08 | locus YIL125W, strain kgd1, hits give low values 1.01 | locus YIR030C, strain dcg1, hits give low values 1 | locus YJL092W, strain hpr5, hits give low values 0.981 | locus YJL095W, strain BCK1 (second series), hits give low values 0.995 | locus YJL095W, strain BCK1, hits give low values 1.02 | locus YJL115W, strain asf1, hits give low values 0.989 | locus YJL129C, strain trk1, hits give low values 0.99 | locus YJL134W, strain LCB3, hits give low values 0.997 | locus YJL154C, strain vps35, hits give low values 0.99 | locus YJL164C, strain tpk1, hits give low values 1.01 | locus YJL166W, strain qcr8, hits give low values 0.966 | locus YJL168C, strain set2, hits give low values 1 | locus YJL187C, strain SWE1 (second series), hits give low values 1.01 | locus YJL187C, strain SWE1, hits give low values 0.991 | locus YJR043C, strain POL32, hits give low values 1 | locus YJR066W, strain TOR1, hits give low values 0.965
